The panel holds about 83,000 compounds, 20% with a hit somewhere; the sample as a whole holds those more often.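 Step 1: grow cells in 96-well plates. Step 2: add test compound at a single concentration. Step 3: incubate 48 h. Step 4: record percent growth.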 Unmarked numbers belong to inactive results. Calls of active or inactive are those of the source. How the source made its calls: active means growth percent below 10; inactive means the rest.

Some test systems named below: NCI-H23 lung; NCI-H226 lung; NCI-H322M lung; HOP-62 NSCLC; NCI-H460 lung; HOP-92 NSCLC; NCI-H522 lung; A549/ATCC NSCLC; 786-0 renal; COLO 205 colon.
Holding throughout (experiment): NCI-60 one-dose screen, 48 h (100 = growth as untreated, 0 = no growth, -100 = all killed)
Common to all, as to settings: 10 µM unless noted

In the case of `N#Cc1c(-c2ccc(Br)cc2)nc2n[nH]c(-c3ccc(Br)cc3)c2c1-c1ccc(F)cc1`, the growth in the assay with NCI-H23 lung is 92.6%; in the assay on NCI-H226 lung it was 87.5%; in the assay on NCI-H322M lung, 90.6%; in the assay on HOP-62 NSCLC, 87.9%; in the assay with NCI-H460 lung it was 106%; in the assay with HOP-92 NSCLC, 112%. Moreover, the growth in the assay with NCI-H522 lung is 94.1%; with A549/ATCC NSCLC, 99.7%; with 786-0 renal, 102%; in the assay with COLO 205 colon, 92.1%.

For the compound `COC1=C[C@]23CCC(=O)N2CCc2cc4c(cc2[C@@H]3[C@@H]1OC(=O)[C@H](C)O)OCO4`, the growth in the assay with NCI-H23 lung was 9.59% (active); in the assay with NCI-H226 lung, 11%; with NCI-H322M lung, 69.7%; with HOP-62 NSCLC, 46.6%; in the assay with NCI-H460 lung, -5.4% (active); in the assay with NCI-H522 lung, -48.1% (active). In addition, the growth is 7.1% (active) in the assay on A549/ATCC NSCLC, 22.7% with 786-0 renal and 28.4% in the assay on COLO 205 colon.

Regarding `CN1CCN(Cc2ccc(C(=O)Nc3cccc(C#Cc4cccc5[nH]nc(N)c45)c3)cc2C(F)(F)F)CC1`, the growth is -87.3% (active) in the assay on NCI-H23 lung; -84% (active) in the assay on NCI-H226 lung; -98.3% (active) in the assay with NCI-H322M lung; -90.1% (active) with HOP-62 NSCLC; -25.3% (active) with NCI-H460 lung; -87.7% (active) in the assay on HOP-92 NSCLC. The growth with NCI-H522 lung is -64.3% (active); in the assay on A549/ATCC NSCLC it was -88.8% (active); in the assay with 786-0 renal it was -99.4% (active); with COLO 205 colon, -87% (active).

In the case of `CN(C)c1nc(NCCNS(=O)(=O)c2ccc(C(=O)/C=C/c3ccc(F)cc3)cc2)nc(Nc2ccc(F)cc2)n1`, the growth with NCI-H23 lung is -84% (active); with NCI-H226 lung it was -74.4% (active); with NCI-H322M lung it was -22.6% (active); with HOP-62 NSCLC it was -71.2% (active); with NCI-H460 lung, -75.2% (active); in the assay with NCI-H522 lung it was -96.1% (active). Also, the results for the growth with A549/ATCC NSCLC, in the assay with 786-0 renal and with COLO 205 colon were -56.4% (active), -85.6% (active) and -85.7% (active), respectively.

For `CN1CCN(c2ccc3c(c2)nc(NNC(=O)c2ncccn2)c2cccn23)CC1`, the growth in the assay on NCI-H23 lung was 4.51% (active); in the assay on NCI-H226 lung it was -22.8% (active); in the assay with NCI-H322M lung it was -7.59% (active); in the assay with HOP-62 NSCLC, -19.7% (active); in the assay with NCI-H460 lung, 3.42% (active); in the assay on HOP-92 NSCLC, -14.8% (active). For the same compound, the growth was -7.36% (active) in the assay with NCI-H522 lung, 12.5% in the assay on A549/ATCC NSCLC, -96.8% (active) with 786-0 renal and -85.7% (active) in the assay on COLO 205 colon.

Turning to `COc1c(F)ccc(C(=O)Nc2ccc3nc(NC(=O)C4CCCN(S(=O)(=O)c5cccc(C(F)(F)F)c5)C4)sc3c2)c1F` (stereo not drawn), the growth in the assay with NCI-H23 lung was 96.9%; with NCI-H226 lung it was 93.6%; with NCI-H322M lung, 98.9%; with HOP-62 NSCLC, 99%; in the assay on NCI-H460 lung it was 79.4%; in the assay with NCI-H522 lung it was 85.2%. For the same compound, the growth in the assay on A549/ATCC NSCLC was 79.4%; in the assay with 786-0 renal it was 60.9%; in the assay with COLO 205 colon, 84.6%.

With `COC(=O)C[C@](O)(CCCC(C)(C)O)C(=O)O[C@H]1C(OC)=C[C@@]23CCCN2CCc2cc4c(cc2[C@@H]13)OCO4`, the growth was -53.9% (active) in the assay with NCI-H23 lung; -21.4% (active) in the assay with NCI-H226 lung; -3.53% (active) in the assay with NCI-H322M lung; 14.3% with HOP-62 NSCLC; -3.74% (active) with NCI-H460 lung; -68.7% (active) in the assay with NCI-H522 lung. For the same compound, the figures for the growth with A549/ATCC NSCLC, in the assay on 786-0 renal and in the assay on COLO 205 colon were -18.5% (active), -14.4% (active) and -42.3% (active), respectively.

On to `CC(=O)Nc1ccc(-n2cnc3cc(-c4ccc(O)cc4)ccc32)cc1C(F)(F)F`, for which the growth with NCI-H23 lung was 21.4%; in the assay with NCI-H226 lung, 44.8%; in the assay on NCI-H322M lung, 41.1%; with HOP-62 NSCLC, 34.4%; with NCI-H460 lung, 9.22% (active); with HOP-92 NSCLC, 44.8%. The growth was -33.8% (active) with NCI-H522 lung, 19.4% with A549/ATCC NSCLC, 20.3% in the assay on 786-0 renal and 43.8% in the assay on COLO 205 colon.

With `Cn1nc(C(F)(F)F)cc1-c1cc(Cl)c(COc2ccc(Cl)cc2)c(-c2ccc(Cl)c(C(F)(F)F)c2)c1O`, the growth is -46.7% (active) in the assay on NCI-H23 lung; -39.5% (active) with NCI-H226 lung; 6.41% (active) with NCI-H322M lung; -40.9% (active) with HOP-62 NSCLC; -48.1% (active) with NCI-H460 lung; -27.7% (active) in the assay on NCI-H522 lung. Further, the values for the growth in the assay with A549/ATCC NSCLC, in the assay with 786-0 renal and with COLO 205 colon were 2.95% (active), -63.5% (active) and -83.2% (active), respectively.

For `CC(C)CSc1nc(NCCc2c[nH]c3ccccc23)c(C#N)c(-c2ccc(Cl)cc2)n1`, the growth in the assay with NCI-H23 lung is 69.2%; in the assay on NCI-H226 lung it was 51.3%; in the assay on NCI-H322M lung, 86.5%; in the assay with HOP-62 NSCLC it was 49.3%; with NCI-H460 lung, 30.3%; with HOP-92 NSCLC, 36.3%. In addition, the growth in the assay with NCI-H522 lung is 68.7%; with A549/ATCC NSCLC, 63%; in the assay with 786-0 renal it was 67%; with COLO 205 colon, 41%.

Take `Cn1cc(-c2cc(N)n3nc(-c4c[nH]c5ccccc45)cc3n2)c2cccnc21`: the growth with NCI-H23 lung was 47.6%; in the assay on NCI-H226 lung it was 71.2%; in the assay with NCI-H322M lung, 44.7%; with HOP-62 NSCLC it was 62.6%; in the assay with NCI-H460 lung it was 2.29% (active); with NCI-H522 lung, 31.3%. Also, the growth in the assay with A549/ATCC NSCLC was 51.7%; in the assay with 786-0 renal, -81.3% (active); in the assay on COLO 205 colon, 40.2%.

As for `O=C(COc1ccc(NC(=O)Nc2ccc(Cl)c(Cl)c2)cc1)N=Nc1c(O)[nH]c2ccccc12`, the growth in the assay on NCI-H23 lung was -43.7% (active); in the assay with NCI-H226 lung, -34.7% (active); in the assay with NCI-H322M lung it was 28%; in the assay on HOP-62 NSCLC, -53.1% (active); with NCI-H460 lung, -63.4% (active); in the assay on HOP-92 NSCLC, -41% (active). Moreover, the growth with NCI-H522 lung is -42.8% (active); in the assay with A549/ATCC NSCLC, -36.3% (active); in the assay on 786-0 renal it was -71.9% (active); with COLO 205 colon it was -41.7% (active).

With `CC1CN(c2oc(-c3ccc([N+](=O)[O-])cc3)nc2C#N)CC(C)O1` (stereo not drawn), the growth with NCI-H23 lung was 97.9%; in the assay on NCI-H226 lung it was 102%; with NCI-H322M lung it was 96.9%; in the assay with HOP-62 NSCLC, 98.9%; with NCI-H460 lung, 107%; with NCI-H522 lung it was 100%. For the same compound, the growth in the assay on A549/ATCC NSCLC was 102%; in the assay with 786-0 renal, 104%; in the assay on COLO 205 colon it was 109%.

Consider `CN(C)c1ccnc(CNCCSC2(c3ccc(C(F)(F)F)cc3)c3ccccc3C=Cc3ccccc32)c1`, for which the growth in the assay on NCI-H23 lung was -39.1% (active); with NCI-H226 lung, 25.9%; in the assay on NCI-H322M lung it was 42.9%; in the assay on HOP-62 NSCLC, 17.2%; in the assay on NCI-H460 lung, -89.4% (active); in the assay with HOP-92 NSCLC it was -10.1% (active). In addition, the growth is -64.9% (active) in the assay with NCI-H522 lung, 2.72% (active) with A549/ATCC NSCLC, -22.4% (active) in the assay with 786-0 renal and -82.3% (active) in the assay with COLO 205 colon.

These data come from PubChem BioAssay (NCI).
